Screening data deposited in PubChem BioAssay by National Center for Advancing Translational Sciences (NCATS).
Compounds with a hit are over-represented: about 1.1% of the library has one in this group of screens.
SNCA expr inhib: Primary qHTS assay for inhibitors of alpha-synuclein gene (SNCA) expression; HEK-293 SNCA-luciferase knock-in, luminescence, 24 h; Potency, µM (titrated, usually from 57.2 µM), without a hit: top-dose activity change, negative = inhibition, actives largely listed as inhibitors; actives 0.17% (n = 140,000); AID 1671194, 2021;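 note: potency is the fitted concentration of half-maximal effect; plate controls were DMSO cells for no effect and cell-free wells for full effect; nearly all actives have a fitted effect of over 45% in size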
SNCA viab count: GF-AFC viability counterscreen for inhibitors of alpha-synuclein gene (SNCA) expression. HEK-293-SNCA-luc viability, GF-AFC fluorescence, 24 h. Potency, µM (highest dose often 57.1 µM), for the others: at the top dose activity change, negative = cytotoxicity, actives largely listed as cytotoxic. actives 0.12% (n = 150,000);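 note: potency is the fitted concentration of half-maximal effect; 0% = DMSO-treated cells and -100% = medium-only wells without cells; nearly all actives have a fitted effect of over 30% in size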
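HEK-293-SNCA-luc cells (1500/well) plated 24 h, then exposed 24 h to a dilution series; GF-AFC added 30 min at 37C, fluorescence 405/540 nm; normalised to medium-only and DMSO wells, Hill fit.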
GPT2 inh: Primary qHTS assay for inhibitors of Glutamate pyruvate transaminase 2 (GPT2); Alanine aminotransferase 2 (Homo sapiens), Q8TD30; Recombinant GPT2, coupled pyruvate oxidase/HRP Amplex Red fluorescence; Potency, µM (highest dose often 57.7 µM), inactives show at the highest dose activity change, negative = inhibition, hits mostly inhibitors; actives 0.25% (n = 100,000); AID 1671188, 2021; note: potency is the fitted concentration of half-maximal effect; nearly all actives have a fitted effect of over 60% in size
Target sequence (Q8TD30 whole entry, looked up): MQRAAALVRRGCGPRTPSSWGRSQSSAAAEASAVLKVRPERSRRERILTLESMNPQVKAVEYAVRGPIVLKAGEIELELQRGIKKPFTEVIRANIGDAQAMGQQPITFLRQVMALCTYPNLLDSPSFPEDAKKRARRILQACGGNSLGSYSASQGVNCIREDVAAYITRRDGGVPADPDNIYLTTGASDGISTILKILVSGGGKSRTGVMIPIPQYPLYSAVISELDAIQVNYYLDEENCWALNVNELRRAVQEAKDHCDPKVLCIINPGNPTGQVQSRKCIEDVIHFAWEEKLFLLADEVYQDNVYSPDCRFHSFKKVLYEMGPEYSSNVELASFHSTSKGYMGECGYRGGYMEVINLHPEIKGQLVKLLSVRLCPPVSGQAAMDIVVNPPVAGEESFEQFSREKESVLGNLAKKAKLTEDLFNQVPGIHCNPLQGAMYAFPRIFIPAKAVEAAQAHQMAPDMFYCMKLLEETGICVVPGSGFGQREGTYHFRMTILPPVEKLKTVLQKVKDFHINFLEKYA
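Fluorescence of coupled pyruvate oxidase/HRP/Amplex Red system (50uM Amplex, 30 min, dark) reports pyruvate formed by GPT2. Enzyme reaction: 10ng/uL GPT2, 2mM L-alanine, 250uM a-KG, 30 min room temperature, pH 7.5; 50uM AOA control.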
IP6K1 inh: Primary qHTS assay for small molecule inhibitors of Inositol hexaphosphate kinase 1 (IP6K1). IP6K1 kinase, ADP-Glo luminescence, 2 h; stronger effect = lower value. activity change, % (series mostly up to about 58 µM). actives 0.81% (n = 140,000). Inositol hexakisphosphate kinase 1 (Homo sapiens), Q92551; in the data active = activity change below about -25%
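ADP-Glo luminescence measures ADP made by human IP6K1 during a 2 h RT reaction with ATP/IP6 (mix at 1.3 mM/130 uM); top library doses 57.5 and 19.1 uM final.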
IP6K1 conf: Confirmatory qHTS assay for small molecule inhibitors of Inositol hexaphosphate kinase 1 (IP6K1); actives 13% (n = 1,200); shares compounds with IP6K1 inh; Potency, µM (titrated, usually from 49 µM), without a hit: top-dose activity change, negative = inhibition, most hits filed as inhibitors; recombinant IP6K1 kinase, ADP-Glo luminescence, 2 h; AID 1645852, 2021; note: potency is the fitted concentration of half-maximal effect; nearly all actives have a fitted effect of over 65% in size
The depositor's hits bear a star; i = inactive; ? = inconclusive; . = no result given; [ ] = dose if it differs, or a comment. Unless noted, calls come from the whole dose curve; as a rule, active = well fitted curve in the direction sought with a large enough effect; inconclusive = small, poorly fitted or top-dose-only effect, or another doubt; inactive = no such curve, though single readings can be large; an effect the other way counts as inactive or inconclusive. Unless noted, % is set by controls: 0 for no effect and ±100 for the full control effect.

SMILES	SNCA expr inhib	SNCA viab count	GPT2 inh	IP6K1 inh	IP6K1 conf
COc1cccc(NC(=O)c2nnn(Cc3ccc(OC)c(Br)c3)c2N)c1	43%	3%	.	-27*	?
CCCCNC(=O)c1cc(Sc2ccc(OCC)cc2)nc2ccccc12	14%	13%	.	-26*	-12%
COc1cccc(Cn2cc(S(=O)(=O)c3ccc(C)cc3)c(=O)c3cc4c(cc32)OCO4)c1	69%	-8%	.	-30*	11%
Cc1noc([C@H]2CCN(S(=O)(=O)Cc3ccccc3)C[C@H]2NC(=O)C2CC2)n1	26%	?	3%	2	.
CN1CCN(c2cc(=O)c3ccnc(N4CCN(c5ccccn5)CC4)c3o2)CC1	-12%[87.6 µM]	-2%[87.6 µM]	i	-26*	-27%
O=C(Nc1ccc(N2CCOCC2)c(C(=O)O)c1)c1ccc(Br)cc1	34%	7%	.	-33*	?
O=C(Nc1ccccc1Cl)c1cc(S(=O)(=O)N2CCC3(CC2)OCCO3)ccc1F	-3%	5%	.	-35*	?
O=C1CN(S(=O)(=O)c2ccccc2)CC2(CCCCC2)N1CC1CC1	11%	10%	-12%	8	.
Cc1ccc(CN[C@@H]2CO[C@H](CNC(=O)c3ccccc3)[C@H]2O)cc1	3%[87.6 µM]	4%[87.6 µM]	3%[88.5 µM]	24	.
COc1ccccc1Nc1ccnc(N2CCN(C(=O)c3ccc(Cl)nc3)CC2)n1	-12%	0%	i	11	.
O=C(c1ccccc1F)N1CCC(N2CC3(CCCC3)C2c2ccccc2)CC1 (stereo unspecified)	-24%	-2%	i	0	.
Cc1nn(-c2ccccc2)c2c1C(C)N(C1CCN([S+](=O)([O-])c3ccc(C4CC4)cc3)C1)C2=O (stereo unspecified)	.	.	.	-7	.
CCOC(=O)[C@@H]1[C@@H](OC)C(=O)N(C)C12CCN(C(=O)OCc1ccccc1)CC2	.	.	.	-4	.
COc1cccc(N2CCN(C(=O)CCC[C@H]3NC[C@@H]4C[C@H]3CN(Cc3ccccc3)C4)CC2)c1	-9%	3%	?	-26*	1%
Cn1nnnc1Sc1ncnc2scc(-c3cc4ccccc4o3)c12	.	.	.	.	-5%
COc1ccnc2[nH]cc(C(=O)C(=O)N3CCN(C(=O)c4ccccc4)CC3C)c12 (stereo unspecified)	.	19%	i	-11	.
O=C(Cc1c[nH]c2ncc(-c3ccc(F)cc3)cc12)NCc1cccnc1	0%[87.6 µM]	-3%[87.6 µM]	5%[88.5 µM]	-18	.
O=C(CCCCn1c(=O)c2ccccc2n(Cc2cccc(Cl)c2)c1=O)NCc1ccc2c(c1)OCO2	25%	5%	.	-28*	-7%
Cc1ccc(C(=O)NC2=NC(c3ccc(C)cc3)CC(=O)N2)cc1 (stereo unspecified)	-2%	-1%	.	-26*	-6%
CCc1ccc(S(=O)(=O)c2cnc(SCC(=O)Nc3ccc(OC)cc3OC)[nH]c2=O)cc1	7%	24%	.	-28*	?
Cc1cc2c(cc1S(=O)(=O)NCc1ccc(F)cc1)n(C)c(=O)c(=O)n2C	5%	11%	.	-26*	-18%
Cc1ccc(NC(=O)c2nc3sccn3c2-c2ccc(C(F)(F)F)cc2)cc1	2%	4%	i	19	.
COc1ccc(-c2ccc3c(c2)C(=O)N2CC[C@H](n4nnc(C(N)=O)c4C(N)=O)C[C@H]2C(=O)N3)c(OC)c1	20%	-1%	?	-44*	?
Cc1oc2ncn(CC(C)C)c(=O)c2c1C(=O)NCCCN(Cc1ccccc1)C(C)C	21%	2%	.	-29*	-3%
Cc1cc(Nc2nc(NC(C)c3ccc(F)cc3)c(C#N)cc2F)n[nH]1 (stereo unspecified)	.	.	.	.	-9%
O=C(c1ccc(F)c(F)c1Nc1ccc(I)cc1F)N1CC(O)([C@H]2CCCCN2)C1	8%	-3%	2%	.	-3%
